# According to the OligoGym collection:
# Biological target: INF2
# Test: pooled miR-30 sensor sort-seq; sequence = guide strand
# Conditions: shRNA
# Note: reference of the scale not given here.
row,Sequence,sensor-assay potency score (higher = more potent)
1,TTCAGCAATGTGCTGATCTTGA,-0.209
2,TTTCAATCTCGTGCTTCTCGGG,-0.468
3,TTTTGATTAAACCTTGCTGGGC,-0.764
4,TCAGTGGTTAGGACATCGCTGG,-0.678
5,TTCATGACAATGCTGAAGCGGT,-0.245
6,TGTTGTAGCATCAAGGCCGGGC,-0.171
7,TTGCATTTTGATTAAACCTTGC,-0.249

# Biological target: INO80B
# Test: as above
# Conditions: shRNA
row,Sequence,sensor-assay potency score (higher = more potent)
1,ATTATCCACAACCATAAGGGGA,-1.17
2,TTGAGTTTGAGCTGAGGCTTGG,-0.366
3,TAACCCTCCTGATAGGTCCCGA,-0.336
4,TTTTCTTGTGCACTCCATGGCC,-0.4
5,TTATCCACAACCATAAGGGGAG,-0.805
6,TTCTTGTGCACTCCATGGCCAT,-1.62
7,TTCCTGATGGTGTTTCTTCTTG,-0.564
8,ATTACTGTCTTCATCCAGCCAG,-0.0733
9,TTTGAGTTTGAGCTGAGGCTTG,-0.36
10,TTACTGTCTTCATCCAGCCAGG,-0.737
11,TTGTGTTTCTTCTTGTGCTTCT,0.567
12,TCTGGGATCACAGTGAAGGTAG,0.138

# Biological target: INO80C
# Test: as above
# Conditions: shRNA
row,Sequence,sensor-assay potency score (higher = more potent)
1,TTCTGTTCTTCTTGCCAGCTAC,-0.723
2,TGTAGTTGGCAAGCAGACCTGA,-0.0597
3,TTTACTTGAGGCAACAACTGAA,0.108
4,TTACTTGAGGCAACAACTGAAG,-0.863
5,ATTTGTTTCAGGTTCTTCCAGG,-0.776
6,TTCAATGGTGCTGAACCGCAGT,-0.122
7,TTGCTGTTCCGGACTATTCCGG,-0.701
8,TTTTGAAACAGCTTTCCACTTC,0.164
9,TACTGAAGTAGTTAGGATCGTT,0.332
10,TGAAACATCAGAATACTTCTTA,1.15
11,TTGGAGGGAAAACACACACTAA,-1.27
12,TATAATTTAATTCAGCAGGAAA,-1.3

# Biological target: INPP5F
# Test: as above
# Conditions: shRNA
row,Sequence,sensor-assay potency score (higher = more potent)
1,TTCTTTGTATCTGTAGTGCAGT,-0.359
2,TTCATTTGAAACTTGATTGGTC,0.857
3,TAATCTTCTCTCTTCCTGCCTG,0.168
4,TTGGGTAATACTAGCAACCTGG,-0.472
5,TAGACTTAGTCGTTGATACTGG,-0.136
6,TTCGTTTATAGCGCATTCCTGC,-0.611
7,TTCACTTCTGTCCAGCCGCGGT,-1.35
8,TTAGTGTCTGAACATTCTCAAA,-1.6
9,TTGCTTGGTGATCTGCAGCATC,-0.92
